Calls of active or inactive are those of the source. Rule for the calls: active = hit-call score of the fitted dose curve at least 0.9, where 1 is the maximum; inactive = score below 0.9.
Assay: ATG_M_19_CIS: Attagene CIS-FACTORIAL HepG2 Assay for M19 Transcription Factor (Internal Marker) (AID 2282939)
Conditions: HepG2 Attagene CIS-FACTORIAL M19 internal marker reporter; actives raise or lower the signal
Protocol: ATG_CIS is a cell-based, multiplexed-readout assay that uses HepG2, a human liver cell line, with measurements taken at 24 hours after chemical dosing in a 24-well plate.ATG_M_19_CIS is one of 52 assay component(s) measured or calculated from the ATG_CIS assay. It is designed to make measurements of mRNA induction, a form of inducible reporter, as detected with fluorescence intensity signals by Reverse transcription polymerase chain reaction (RT-PCR) and Capillary electrophoresis technology.Data from the assay component ATG_M_19_CIS was analyzed into 1 assay endpoint. This assay endpoint, ATG_M_19_CIS, was analyzed with bidirectional fitting relative to DMSO as the negative control and baseline of activity. Using a type of inducible reporter, measures of mRNA for gain or loss-of-signal activity can be used to understand the background control at the transcription factor-level as they relate to the gene . Furthermore, this assay endpoint can be referred to as a secondary readout, because this assay has produced multiple assay endpoints where this one serves a background control function. To generalize the intended target to other relatable targets, this assay endpoint is annotated to the background measurement intended target family, where the subfamily is internal marker.
Human liver HepG2 cells are transiently transfected with multiple reporter transcription units (MRTUs) in 6-well plates using FuGene 6 reagent (Roche; 3 ml FuGene/1 mg DNA). The MRTU constructs are regulated by a cis-regulating element (promoter). […] A major difference between the CIS and TRANS system is that in CIS activities of endogenous TFs are measured, whereas the TRANS assay evaluates changes in activities of exogenous, chimeric NR-Gal4 proteins. […] At the end of 24 hour incubation, total RNA was isolated using TriZol reagent (Invitrogen). The isolated RNA is then reverse-transcribed using oligo(dT) primer and Mo-MLV reverse transcriptase (Invitrogen) with DNAse I (Ambion) treatment for 30 min. The one-tenth of the produced cDNA was amplified by PCR using Taq DNA polymerase (Invitrogen) and two reporter sequence-specific primers. The PCR products were fluorescently labeled by primer extension with 6-arboxyfluorescein (6-FAM) 5'-labeled reporter sequence-specific primer (2 min at 95 C, 20 s at 68 C and 10 min at 72 C) and these products were digested with 5U of HpaI (New England Biolabs) for 2h at 37 C. The fragments were purified using Qiaquick PCR columns (Qiagen), analyzed on an ABI 3130xL genetic analyzer (Applied Biosystems) with peak positions identified by using a set of X-rhodamine (ROX)-labeled MapMarker1000 molecular weight standards (BioVentures). The raw capillary electrophoresis data was processed using Attagraph software (Attagene).

outcome, inactive:
CC(C)(C)CC(C)(C)c1ccc(OCCOCC[N+](C)(C)Cc2ccccc2)cc1
COC(=O)C=C(C)CCC=C(C)C
CC1(C)O[C@@H]2C[C@H]3[C@@H]4CCC5=CC(=O)C=C[C@]5(C)[C@@]4(F)[C@@H](O)C[C@]3(C)[C@]2(C(=O)CO)O1
C=C(C)C1CC=C(C)C(=O)C1 (stereo not given)
N[C@@H](Cc1cc(I)c(Oc2cc(I)c(O)c(I)c2)c(I)c1)C(=O)O
CC(=O)OCCCc1ccccc1
CCCCCCCC/C=C\CCCCCCCC(=O)OCC
C=CCN(CC=C)CC=C
COc1ccc(CCO)cc1
COC(=O)c1ccc(C)cc1C1=NC(C)(C(C)C)C(=O)N1 (stereo not given) (tested in a mixture with another compound)
CC=Cc1ccc(OCC)c(O)c1
O=CN1CCOCC1
C=C(C)C(=O)OCCOCCOCCOCCOC(=O)C(=C)C
CC(=O)O[C@@H]1C[C@@H]2CC[C@@]1(C)C2(C)C
CCCCCCCCCCCC(=O)OCC(O)CO (stereo not given)
O=C1OC(=O)c2c(Cl)c(Cl)c(Cl)c(Cl)c21
CC(=O)CC(=O)Nc1ccccc1
Cc1cccc(Nc2ccccc2)c1
C[C@@H]1CCN(C(=O)[C@H](CCCN=C(N)N)NS(=O)(=O)c2cccc3c2NC[C@H](C)C3)[C@@H](C(=O)O)C1
C=CCCC(=O)/C=C/C1C(C)=CCCC1(C)C (stereo not given)
[O-]n1ccccc1=S.[O-]n1ccccc1=S.[Zn+2]
CC(=O)NCCO
Cc1ccc2c(c1)C(=O)OC2=O
c1ccc(CCc2ccccc2)cc1
[Cl][Au]([Cl])[Cl]
C1=CC2C3C=CC(C3)C2C1 (stereo not given)
CCOC(=O)CCc1ccccc1
COc1cc(CCC(C)=O)ccc1O
CCCCC(CC)C(=O)OC(C)C (stereo not given)
CCc1cc(Cc2cc(CC)cc(C(C)(C)C)c2O)c(O)c(C(C)(C)C)c1
CC1(C)C(=O)N(Cl)C(=O)N1Br
CCCCCCOC(=O)CCC
CCC(=O)O[C@@H]1C[C@H]2CC[C@]1(C)C2(C)C
COCCOCCOCCO
Nc1ccc2c(O)cc(S(=O)(=O)O)cc2c1
O=C(Nc1ccc2c(c1)Cc1ccccc1-2)C(F)(F)F
C[C@H](CCC(=O)NCC(=O)O)[C@H]1CC[C@H]2[C@@H]3[C@H](O)C[C@@H]4C[C@H](O)CC[C@]4(C)[C@H]3C[C@H](O)[C@]12C
OCCc1ccccc1
CC(C)NCC(O)COc1ccc(CC(N)=O)cc1 (stereo not given)
CC(C)CCCCCCc1ccc(OCCOCCO)cc1

From PubChem BioAssay (EPA / NIEHS)
